# Assay outcomes deposited in PubChem by National Center for Advancing Translational Sciences (NCATS).
# Hits are enriched below; roughly 1.7% of the tested compounds scored in any of these assays.
# Imprint erasure: inducers of genomic imprint erasure in mouse ES cells | mouse ES Peg3-LacZ reporter, beta-gal luminescence, 40 h | Potency, µM (titrated, usually from 60.7 µM), without a hit: at the highest dose activity change, positive = activation, actives largely listed as activators | 110,000 compounds, 0.02% hits | AID 1948
#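 Each well holds 300 Peg3LacZ-Neo (maternal) female ES cells incubated 40 h at 37C, 5% CO2. LacZ is measured by BetaGlo luminescence, with AC50 and maximum efficacy derived from dose-response curves.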
# p53ts 32C kill: cytotoxicity in p53ts cells at permissive temperature; 130,000 compounds, 0.93% hits; Potency, µM (doses to about 46.1 µM), for inactives: at the top dose activity change, negative = cytotoxicity, usual class: cytotoxic; H1299-p53A138V at 32C, ATP luminescence viability, 24 h;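 note: 0% = DMSO and -100% = full killing by reference compound; nearly all actives have a fitted effect of over 55% in size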
#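 H1299-p53 A138V cells (temperature-sensitive p53) exposed 24 h to up to 46 uM compound at 32C, where p53 is wild-type in conformation. Viability read as ATP luminescence and normalised to DMSO and 100 uM tamoxifen. AC50 fitted with the Hill equation.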
# IkB sig inh: IkB pathway inhibition in ABC-DLBCL cells; ABC-DLBCL IkBa-CBG/CBR dual luciferase ratio, 4 h; response scale: scaled: untreated 0%, proteasome inhibitor 100%; Potency, µM (titrated, usually from 57.1 µM), for inactives: at the highest dose IkBa stabilization activation; 110,000 compounds, 0.04% hits; active = well fitted curve in the direction sought with a large enough effect in the signal ratio, not every such curve was filed as active; inconclusive = small, poorly fitted or top-dose-only effect, or a change in a side signal; the % refers to the signal ratio;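 note: the direction sought is a rising ratio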
#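 Luminescence ratio of IκBα-fused green versus native red beetle luciferase in OCI-Ly3 cells, 4 h post-doxycycline with compound; red signal alone, scaled from basal (0%) to zero light (-100%), flagged nonspecific or cytotoxic effects.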
# p53ts 39C tox: kills p53ts cells at the nonpermissive temperature; 130,000 compounds, 1.5% hits; H1299-p53A138V viability at 39C, ATP luminescence, 24 h; Potency, µM (doses to about 46.1 µM), inactives show at the highest dose activity change, negative = cell killing, actives largely listed as cytotoxic; note: % is set by controls: 0 for no effect and ±100 for the full control effect; nearly all actives have a fitted effect of over 55% in size
# * hit, by the source's call; ? = inconclusive; . = no result shown; [ ] = remark or other dose. Unless noted, calls come from the whole dose curve; as a rule, active = well fitted curve in the direction sought with a large enough effect; inconclusive = small, poorly fitted or top-dose-only effect, or another doubt; inactive = no such curve, though single readings can be large; an effect the other way counts as inactive or inconclusive. Potency is the fitted concentration of half-maximal effect.
SMILES,Imprint erasure,p53ts 32C kill,IkB sig inh,p53ts 39C tox
O=C(O)c1cc(/C=N\O)ccc1OCc1ccccc1,4%,-1%,?,9%
CCN(CC)CCOC(=O)c1ccc(NC(=O)c2cc3c(s2)-c2ccccc2OC3)cc1,-6%[10.9 µM],?,?,16µM*
CCOC(=O)c1[nH]c2ccc(OC)cc2c1NC(=S)N1CCN(c2cccc(C)c2C)CC1,.,11µM*,.,?
Cc1ccn2c(Nc3ccccc3)c(-c3c[nH]c4ccccc34)nc2c1,-8%[10.9 µM],-22%,?,16µM*
Cc1ccc(-c2cc(C(=O)N3CCN(c4ncccn4)CC3)c3ccccc3n2)cc1,-20%,13µM*,?,13µM*
Cc1ccc2nc3c(c(Nc4ccc(C)c(C)c4)c2c1)CCC3,-10%[10.9 µM],?,?,10µM*
Cc1ccc(C)c(N2CCN(CCCNC(=O)c3ccc4nc(CCc5ccccc5)oc4c3)CC2)c1,-18%[10.9 µM],-27%,?,25µM*
COc1ccc(OCc2ccc(C(=O)N3CCOCC3)cc2)cc1,.,-19%,.,9%
N#Cc1cnc(Nc2nc3ccccc3o2)nc1-c1ccccc1,-8%,6%,-6%,6%
COc1ccc(NC(=O)Nc2cc(C)ccn2)cc1,-53%,7.9µM*,3%,6.3µM*
COc1ccc(S(=O)(=O)N2CCC(n3c(C(F)(F)F)nc4cccnc43)CC2)cc1OC,-7%[10.9 µM],-1%,-2%,-18%
COc1ccc(-c2nc3cncnc3n(-c3ccccc3)c2=O)cc1,3%,4%,3%[11.4 µM],-21%
Cc1ccc(CNC(=O)c2cccc(Nc3nc4ccccc4n4nnnc34)c2)cc1,-4%[10.9 µM],?,?,6.3µM*
Cn1cnc2cc(NC(=O)c3ccco3)ccc21,-30%,16µM*,6%,7.9µM*
COc1ccc(NC(=O)c2ccc3c(c2)N(Cc2cccc(Cl)c2)C(=O)c2ccccc2S3(=O)=O)cc1Cl,-10%[10.9 µM],-3%,2%,18%
COC(=O)c1c(SCC(=O)Nc2ccccc2C(F)(F)F)[nH]c2ccc(Cl)cc2c1=O,-3%[10.9 µM],?,?,-25%
CCc1cccc(CC)c1NC1=NS(=O)(=O)c2ccccc21,6%[10.9 µM],5%,3%,17%
Cc1ccc(/C=C/c2onc(C)c2S(=O)(=O)N2CCC(C(=O)N3CCN(c4cccc(C)c4)C(C)C3)CC2)cc1 (centres undefined),-15%[10.9 µM],-3%,1%,-8%
COc1cccc(-c2cc(C(F)(F)F)n3nc(N)nc3n2)c1,-11%,-5%,-2%,-9%
CC(C)Oc1ccc(CNC(=O)c2ccc(Cn3c(=O)c4cccn4c4cccnc43)cc2)cc1,-4%[10.9 µM],-4%,-1%,-15%
CCn1c(SCc2ccccc2Cl)nc(=O)c2c(C(=O)OC)cc(C3CC3)nc21,1%[10.9 µM],10%,?,13µM*
O=c1n(CC2CO2)c(=O)n(CC2CO2)c(=O)n1CC1CO1 (centres undefined),-23%,-6%[1.84 µM],?,16µM*
CCOc1ccccc1NC(=O)c1sc2nc(C)cc(C)c2c1N,23%[10.9 µM],5%,4%,1%
CN(C)c1ccc(NC(=S)c2ccccn2)cc1,-93%,1.6µM*,?,2.5µM*
CCc1c(C)sc2c1CCN(C(=O)Nc1cc(Cl)c(OC)cc1OC)C2c1ccccc1 (centres undefined),-18%[10.9 µM],1%,?,-11%
SMILES,Imprint erasure,p53ts 32C kill,IkB sig inh,p53ts 39C tox
Cc1ccccc1Nc1c(-c2ccc(N3CCOCC3)cc2)nc2cccc(C)n12,-11%[10.9 µM],?,?,7.9µM*
CCOC(=O)CCCN,-10%[10.9 µM],0%[9.22 µM],1%[11.4 µM],6%[9.22 µM]
COC(=O)C1=NOC2(C=C(Br)C(OC)=C(Br)C2=O)C1 (centres undefined),.,-10%[9.22 µM],.,-19%[9.22 µM]
O=C(Nc1ccc(-c2cn3ccsc3n2)cc1)C1CC1,-38%,6.3µM*,0%,5µM*
COC(=O)C1=C(C)N(Cc2ccccc2)[C@]23O[C@](C(=O)OC)(C(=O)N2C1c1ccccc1)C1CCCC(=O)C13 (some centres undefined),.,-2%[9.22 µM],.,-7%[9.22 µM]
c1ccc2c(c1)-c1nc3ccccc3cc1[C@H]2N1CCOCC1,3%[10.9 µM],-2%[9.22 µM],-1%[11.4 µM],3%[9.22 µM]
CC1CCN(S(=O)(=O)c2ccc(N3CCCCS3(=O)=O)cc2)CC1,-8%[10.9 µM],-7%,2%,15%
Cc1ccc(C)c(Cn2nnc(C(=O)NCc3ccc(Cl)cc3Cl)c2N)c1,-8%[10.9 µM],-11%,2%,13µM*
O=S(=O)(Nc1cccc(-c2ccc(N3CCCCC3)nn2)c1)c1cccs1,-12%[10.9 µM],10µM*,1%,6.3µM*
CCSc1nnc(-c2ccc(Cl)cc2Cl)o1,-21%,-27%,-1%,-18%
COc1ccc(-c2nc3cc(NC(=O)Cc4ccc(Cl)cc4)ccc3o2)cc1OC,-21%[10.9 µM],10µM*,?,7.9µM*
COc1cccc(NC(=O)CSc2nnc(NC(=O)NC3CCCCC3)s2)c1,?,11µM*,?,13µM*
Nc1ccc2ncccc2c1,-28%,?,3%,3.2µM*
COc1cccc(-c2cn3c(n2)sc2cc(C(=O)NCCCc4ccccc4)ccc23)c1,-9%[10.9 µM],-5%,2%,-7%
O=S1(=O)N=C(Nc2nc3c(s2)CCCC3)c2ccccc21,-83%,5µM*,?,4µM*
Cc1sc2ncnc(SCc3ccco3)c2c1C,-8%,3%,?,5%
CCn1c(=O)cc(OCC(=O)N2CCN(c3ccccc3OC)CC2)c2ccccc21,-10%[10.9 µM],2%,?,-5%
COc1cccc2sc(NC(=O)c3ccc4c(c3)OCCO4)nc12,-16%[10.9 µM],?,?,5µM*
c1ccc2c(c1)CCCC2NC1=NCCC1 (centres undefined),6%,-2%,0%,5%
COc1ccccc1C(=O)N1CCC(c2c[nH]c3ccccc23)(c2c[nH]c3ccccc23)CC1,28%[10.9 µM],21%,2%,-21%
CCN(CC)C(=O)c1sc2nc(-c3ccc(OC)cc3)cn2c1C,-60%,?,4%,?
CCOc1ccc(N2Cc3ccccc3C2)cc1,-61%,13µM*,1%,?
CCN1CCCC1CNC(=O)c1ccc(-n2c(=O)c(=O)[nH]c3ccccc32)cc1 (centres undefined),.,-7%,.,-7%
COc1ccccc1-c1nnc2n(CCc3ccccc3)c(=O)c3ccccc3n12,-7%[10.9 µM],1%,3%,33%
O=C(Nc1ccc(-c2cn3ccsc3n2)cc1)C1CCCC1,-45%,5µM*,0%,2.5µM*
SMILES,Imprint erasure,p53ts 32C kill,IkB sig inh,p53ts 39C tox
COc1ccccc1CNC(=O)c1oc2ccc(S(=O)(=O)N3CCCCC3)cc2c1C,-22%[10.9 µM],4%,?,?
Cn1nnnc1SCc1ccc(C(=O)Nc2nccs2)cc1,-40%,?,-1%,5µM*
O=c1cc(-c2ccccc2O)oc2ccc3ccccc3c12,-97%,2.5µM*,20%[11.4 µM],2µM*
Cc1cccc(CS(=O)(=O)c2ncc(Cl)c(C(=O)Nc3nnc(C(C)C)s3)n2)c1,-23%[10.9 µM],16µM*,4%,5µM*
Cc1ccc(CN(Cc2ccco2)C(=O)c2ccc(Cl)cc2)o1,-10%[10.9 µM],-2%,0%,-23%
COc1cccc(N2CCN(C3=NS(=O)(=O)C(c4ccc(C)cc4)=C3C)CC2)c1,1%[10.9 µM],0%,-3%,-4%
COc1ccccc1CNc1cc(-c2ccccc2OC)ncn1,-16%,13µM*,15%[11.4 µM],?
